# Assay results as given in PubChem BioAssay (NCATS).
# Inconclusive results are not listed. A number with no mark means an inactive call. The source made the active and inactive calls. Calls come from the whole dose curve; as a rule, active = well fitted inhibition curve with a large enough effect; inconclusive = small, poorly fitted or top-dose-only effect; inactive = flat fitted curve, though single readings scatter.
# Molecular target: Calcium and integrin-binding protein 1 (Homo sapiens) (UniProt Q99828)
# Experiment: Primary qHTS for Identification of Calcium Integrin Binding Protein 1 (CIB1) Competitor (AID 1508620);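 note: GST tagged CIB1 binding a fluorescein labelled alphaIIb integrin peptide tracer; top concentration of the series differs between compounds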
# Conditions: CIB1-GST / FITC-alphaIIb peptide fluorescence polarization; series mostly up to 57.7 µM; activity change, negative = inhibition: at the top concentration
# In short: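 Fluorescence polarization competition: CIB1-GST (1 uM final) preincubated with compound 15 min at room temperature, then FITC-labeled alphaIIb peptide (100 nM final) added for another 15 min. Polarization read at Ex 480/Em 540.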
# % is set by controls: 0 for no effect and ±100 for the full control effect.
# Chain of Calcium and integrin-binding protein 1 (Homo sapiens) (Q99828 whole entry, looked up): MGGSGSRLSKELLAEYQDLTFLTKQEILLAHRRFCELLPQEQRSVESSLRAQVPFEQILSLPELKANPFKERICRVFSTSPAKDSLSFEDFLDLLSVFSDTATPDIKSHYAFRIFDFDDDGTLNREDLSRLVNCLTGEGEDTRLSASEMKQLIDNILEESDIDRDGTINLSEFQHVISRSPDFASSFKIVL
Compound,"activity change, negative = inhibition",outcome
C[C@]12CC[C@H](O)CC1=CC[C@@H]1[C@H]2CC[C@]2(C)C(c3cccnc3)=CC[C@H]12,-1.62% [at 30.2 µM],
CCOc1cc(C(=O)Nc2ccc(Cl)c(-c3nc4ccccc4[nH]3)c2)cc(OCC)c1OCC,,inactive
COc1ccc2c3n(c(=NC(=O)c4cccnc4)nc2c1OC)CCN3,0.407%,
OCCC#Cc1nc(-c2ccc(F)cc2)c(-c2ccncc2)n1CCCc1ccccc1,-2.35%,
O=C(NOC[C@H](O)CO)c1ccc(F)c(F)c1Nc1ccc(I)cc1F,,inactive
O=C1[C@H](Cc2ccc(O)cc2)N2C(=O)CCN(C(=O)NCc3ccccc3)[C@H]2CN1Cc1cccc2ccccc12,1.96%,
COCCNCCCn1c(C(=O)CF)c(-c2ccc(C)cc2)c2c(N)ncnc21,,inactive
O=C(Nc1cccnc1)N1CCC(Cc2cccc(Oc3ccc(C(F)(F)F)cn3)c2)CC1,,inactive
COc1cccc2cc(-c3nc(C4CCC(C(=O)O)CC4)n4ncnc(N)c34)[nH]c12 (stereo unspecified),,inactive
Cc1cc(C=c2sc3nc4ccccc4n3c2=O)c(C)n1-c1ccccc1,-1.61%,
COc1cc(Nc2ncc3c(n2)-c2ccc(Cl)cc2C(c2c(F)cccc2OC)=NC3)ccc1C(=O)O,,inactive
COc1cc2nccc(Oc3ccc(NC(=O)NC4CC4)c(Cl)c3)c2cc1C(N)=O,,inactive
CC1(C)SCCN(S(=O)(=O)c2ccc(OCC#CCO)cc2)[C@@H]1C(=O)NO,0.575%,
O=C(C=Cc1ccc(/C=C/C(=O)Nc2ccc(C3=NCCN3)cc2)cc1)Nc1ccc(C2=NCCN2)cc1,-3.31%,
CCn1c(-c2nonc2N)nc2c(C#CC(C)(C)O)ncc(OC[C@H]3CCCNC3)c21,-1.31%,
COc1ccc([C@@H]2CC(=O)c3c(O)cc(O[C@@H]4O[C@H](CO[C@@H]5O[C@@H](C)[C@H](O)[C@@H](O)[C@@H]5O)[C@@H](O)[C@H](O)[C@@H]4O)cc3O2)cc1O,,inactive
CCCS(=O)(=O)Nc1ccc(F)c(C(=O)c2c[nH]c3ncc(-c4ccc(Cl)cc4)cc23)c1F,,inactive
O=C(c1cc(Cc2n[nH]c(=O)c3ccccc23)ccc1F)N1CCN(C(=O)C2CC2)CC1,,inactive

Compound,"activity change, negative = inhibition",outcome
CCOc1ccc(Cc2cc([C@@H]3O[C@H](CO)[C@@H](O)[C@H](O)[C@@H]3O)ccc2Cl)cc1,0.0626%,
Cc1ccc(NC(=O)c2cccc(C(C)(C)C#N)c2)cc1Nc1ccc2ncn(C)c(=O)c2c1,-6.36%,
Nc1nccc(-c2ccc3noc(-c4ccc(Cl)cc4)c3c2)n1,1.69%,
O=S(=O)(N=Cc1c(O)ccc2ccccc12)c1cccs1,-3.62%,
COc1ccc(-c2ccc3c(N4CCOC[C@H]4C)nc(N4CCOC[C@H]4C)nc3n2)cc1CO,-1.08%,
Cc1ccccc1C(C(=O)NC1CCCC1)N(C(=O)Cn1cnc2ccccc21)c1cccc(F)c1 (stereo unspecified),-7.81%,
C[C@H](NC(=O)Cc1cc(F)cc(F)c1)C(=O)N[C@@H]1C(=O)N(C)c2ccccc2-c2ccccc21,,inactive
CCOc1cc(N2CCC(O)CC2)ccc1Nc1ncc2c(n1)N(C)c1ccccc1C(=O)N2C,-12.1%,
Oc1cccc(-c2nc(N3CCOCC3)c3oc4ncccc4c3n2)c1,-1.61% [at 114 µM],
CO[C@@H]1[C@H](N(C)C(=O)c2ccccc2)C[C@H]2O[C@]1(C)n1c3ccccc3c3c4c(c5c6ccccc6n2c5c31)C(=O)NC4,6.27%,
CCc1cc(Nc2nccc(-c3c(-c4ccc(OC)c(C(=O)Nc5c(F)cccc5F)c4)nc4ccccn34)n2)c(OC)cc1N1CCC(N2CCN(S(C)(=O)=O)CC2)CC1,,inactive
COc1cc(F)c(F)c(Nc2ccc(I)cc2F)c1NS(=O)(=O)C1(C[C@H](O)CO)CC1,,inactive
COc1ccc(-c2oc3cc(OC)ccc3c2C(=O)c2ccc(C#N)cc2)cc1,-3.83%,
CC(C=CC1=C(C)CCCC1(C)C)=CC=CC(C)=CC(=O)O,,inactive
Cc1csc(NC(=O)c2sc3nc4c(c(C(F)(F)F)c3c2N)CCC4)n1,,inactive
COc1ccc(C2=N[C@H](c3ccc(Cl)cc3)[C@H](c3ccc(Cl)cc3)N2C(=O)N2CCNC(=O)C2)c(OC(C)C)c1,-7.97%,
CCOC(=O)N[C@@H]1CC[C@@H]2[C@@H](C1)C[C@H]1C(=O)O[C@H](C)[C@H]1[C@@H]2C=Cc1ccc(-c2cccc(F)c2)cn1,1.99%,
CCOc1cc(C=C2C(=O)N(c3ccccc3)N=C2C)cc(Cl)c1OCC(=O)OC,-19.1%,
